Sa helicase inh = blocks Staphylococcus aureus DNA helicase; purified S. aureus helicase, fluorescence unwinding assay; inhibition, % (no concentration beside the values); 0.05% of 120,000 active; AID 485395; in the data active = inhibition above about 25%, passing the limit was not always enough;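 note: 0% = mean of negative control wells and 100% = mean of positive control wells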
Sa growth 42C = S. aureus growth inhibition; S. aureus RN4220 growth, OD600, 20 h, 42 °C; hits give low values; relative growth, % (concentration not given with the values); 0.53% of 170,000 active; AID 720641;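 active = relative growth at most 50% at the other temperature and 20+ points below 30 °C, or under 10% at both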
Starred values were filed as active, the others as inactive; / = no result given. The full list was thinned out, with hits kept by preference.

SMILES	Sa helicase inh	Sa growth 42C
Oc1cc2c(cc1C(c1ccc(C(F)(F)F)cc1)N1CCOCC1)OCO2 (stereo not given)	/	-0.3
Cc1ccccc1Cn1nnc2c(=O)[nH]c(C3CCN(C(=O)c4ccc(F)cc4)CC3)nc21	/	19.4
CCCCS(=O)(=O)c1oc(-c2cccs2)nc1S(=O)(=O)c1ccc(F)cc1	/	102.8
O=C1c2ccccc2C(=O)N1c1nccs1	-8.0	82.7
NC[C@H]1O[C@H](O[C@H]2[C@H](O)[C@@H](O[C@H]3O[C@H](CO)[C@@H](O)[C@H](N)[C@H]3O)[C@H](N)C[C@@H]2N)[C@H](N)[C@@H](O)[C@@H]1O	/	-0.2*
O=C(O)/C=C/C(=O)Nc1ccc(SC(F)(F)F)cc1	-20.0	100.2
Cn1c(=O)c2cc(C(=O)NCC3CCCO3)sc2c2ccc(Cl)cc21 (stereo not given)	19.0	110.1
O=C(NCC1CCCO1)c1ccc2nc(-c3ccccc3)c(-c3ccccc3)nc2c1 (stereo not given)	/	118.5
C(=N\n1cnnc1)/c1ccc(N(c2ccccc2)c2ccccc2)cc1	13.0	1.4*
CCN1C(=O)CS/C1=C(/C#N)C(N)=O	-5.0	101.8
CCN(CC)S(=O)(=O)c1ccc(NC(C)CCc2ccccc2)nc1 (stereo not given)	12.0	98.7
O=S(=O)(c1ccc(F)cc1)N1CCc2ccccc21	-17.0	/
CC(C)(C)NC(=S)Nc1cccc(C(F)(F)F)c1	3.0	0.1*
CN(Cn1nc2sc3ccccc3n2c1=S)C1CCCCC1	-13.0	54.4
O=C(/C=C(\O)c1ccccc1)C(F)(F)C(F)F	3.0	-0.8*
O=S(=O)(c1ccc(Cl)cc1)N1CCc2ccccc21	-80.0	0.3*
O=C1CCCN1c1ccc(S(=O)(=O)Nc2ccc3oc4c(c3c2)CCCC4)cc1	6.0	115.2
O=C(O)Nc1cc(Cl)cc(Cl)c1	4.0	-0.4*
CCOC(=O)c1c(N)sc(SC#N)c1-c1ccccc1	21.0	4.9*
C/C(=N\NC(N)=O)C1CCCCC1	8.0	97.5
O=CNCCCc1nc2ccccc2n1Cc1ccc(F)cc1	14.0	102.4
CCNc1nc(SCC(=O)NC(=O)NCc2ccccc2)nc2sc3c(c12)CCN(C)C3	/	82.9
Oc1c(CN2CCCCC2)ccc2cccnc12	7.0	59.4
Nc1ncc(Cc2cccc(Cl)c2)s1	10.0	110.6
Cc1cc(C)nc(NS(=O)(=O)c2ccc(NS(=O)(=O)CC34CCC(CC3=O)C4(C)C)cc2)n1 (stereo not given)	-13.0	110.6
SMILES	Sa helicase inh	Sa growth 42C
Cc1cc(C)cc(OC(=O)c2cc(-c3ccc4c(c3)OCCO4)on2)c1	/	1.7*
NNC(=O)c1cc2ncc(C(F)(F)F)cc2s1	29.0	0.0*
CC1c2ccsc2CCN1C(=O)c1cccs1 (stereo not given)	/	88.8
CCOc1cccc(OCC)c2c(C)[n+](C)c(C)c1-2	58.0*	123.3
COC(=O)c1cnn2c(=O)c3c(n(C)c12)CCN(Cc1ccccc1)C3	19.0	99.8
CCOC(=O)C(C#N)c1ccccn1 (stereo not given)	/	107.3
N#CCC1(C#N)C2CC3CC(C2)CC1C3 (stereo not given)	/	97.5
CC(C)N1CCc2c(sc(NC(=O)C3=COCCO3)c2C(N)=O)C1	42.0*	88.1
C=C1c2cccc(O)c2C(O)=C2C(=O)[C@]3(O)C(O)=C(C(N)=O)C(=O)[C@@H](N(C)C)[C@@H]3[C@@H](O)[C@H]12	/	0.1*
CO[C@@]12[C@H](COC(N)=O)C3=C(C(=O)C(C)=C(N)C3=O)N1C[C@@H]1N[C@@H]12	/	0.0*
CCCCCS(=O)(=O)c1oc(-c2cccs2)nc1S(=O)(=O)c1ccc(C)cc1	/	88.0
Cc1ccc(Cl)cc1N1CCN(C(=O)Cn2nc(C)c3sc4ccccc4c3c2=O)CC1	/	114.2
Cc1c(-c2ccccc2)cc2ccccn12	-18.0	4.3*
CCSc1nnc(Cn2c(=O)sc3ccccc32)n1CCc1ccccc1	9.0	113.4
CCc1ccccc1-n1c(=O)oc2ccc(Cl)cc2c1=O	-17.0	-0.8*
CCCOC1(C(F)(F)F)NC(=O)N(c2ccc(Cl)cc2)C1=O (stereo not given)	/	87.2
c1ccc(-n2nnnc2OCCOc2nnnn2-c2ccccc2)cc1	16.0	96.7
CCS(=O)(=O)c1oc(-c2ccc(F)cc2)nc1S(=O)(=O)c1ccccc1	/	2.2*
CCOC(=O)c1sc2nc(C)cc(C)c2c1NC(=O)Nc1ccc(Cl)cc1	/	97.0
N#Cc1ccc(CSc2nc3ccc(Cl)cc3[nH]2)cc1	6.0	64.8
CCC(=O)c1cc(Cl)cc(Cl)c1O	8.0	124.0
CCOc1ccc(CCNC(=O)c2sc3nc4n(c(=O)c3c2C)CCCC4)cc1	/	97.7
CCOC(=O)Cc1c[nH]c2ccccc12	4.0	94.7
S=C(Nc1ccc(Cl)cc1Cl)NC(Cn1ccnc1)c1ccccc1 (stereo not given)	/	73.1
CNC(=O)Sc1ccccc1Cl	/	-0.6*
SMILES	Sa helicase inh	Sa growth 42C
Cc1ccc(OC(=O)c2cc(-c3ccc4c(c3)OCCO4)on2)cc1C	/	2.2*
OC(CSc1ccccc1)CN1CCC(Nc2nccc(C(F)(F)F)n2)CC1 (stereo not given)	/	131.4
Cc1oc2ncn(CC(C)C)c(=O)c2c1C(=O)NCC1CCN(Cc2ccc(F)cc2)CC1	-21.0	96.6
CCOC(=O)c1c(-c2ccccc2)oc2ccc(OCC)cc12	10.0	48.0*
COc1cccc2c1C(=O)c1c(O)c3c(c(O)c1C2=O)C[C@@](O)(C(=O)CO)C[C@@H]3O[C@H]1C[C@H](N)[C@@H](O)[C@H](C)O1	/	2.0*
Cc1ccc(OC(=O)c2cccnc2)cc1	-5.0	98.1
COc1cccc(OC)c1C(=O)N[C@@H]1C(=O)N2[C@@H]1SC(C)(C)[C@@H]2C(=O)O	/	-0.7*
CCSc1nc2n(n1)C(c1ccc(C(=O)O)cc1)C(C(=O)Nc1ccccc1C)=C(C)N2 (stereo not given)	/	130.4
CNC(=S)Nc1cccc(C(F)(F)F)c1	11.0	114.3
Cc1ccc(CNC(=O)c2c[nH]n3c(=O)c(Cc4ccc(F)cc4Cl)c(C)nc23)cc1	/	0.6*
COc1ccc(/C=N/N=C(N)N)cc1OC	35.0	103.1
Cc1ccc(-c2cc(C(F)F)nc(NCc3ccco3)n2)cc1	19.0	105.7
Cc1ccc(C(=O)OCCN2CCCCC2)cc1	6.0	90.5
CN1C(=O)/C(=C\C(=O)c2cccs2)c2ccccc21	-11.0	2.9*
COc1ccccc1C(=O)Nc1sc2c(c1C(N)=O)CCC2	6.0	110.8
Cc1ccc(-c2c(CN3CCN(C)CC3)csc2C)cc1	-10.0	6.2*
CCc1ccccc1NC(=O)CN(c1cc(C(F)(F)F)ccc1Cl)S(=O)(=O)c1ccccc1	/	93.1
COc1cc2c(cc1OC)C(c1cccs1)N(C(=O)/C=C/c1ccco1)CC2 (stereo not given)	-4.0	85.4
Cc1cccc(-n2ncc3c(N(C)Cc4ccccc4)ncnc32)c1	0.0	116.9
CN=Cc1cc(-c2ccccc2)n(C)c1S	9.0	75.0
CN(C)[C@@H]1C(=O)C(C(=O)NCN2CCCC2)=C(O)[C@@]2(O)C(=O)C3=C(O)c4c(O)cccc4[C@@](C)(O)[C@H]3C[C@@H]12	/	12.5
Cc1no[n+]([O-])c1COc1cccc(/C=C2\SC(=S)NC2=O)c1	14.0	-0.8*
CCOc1ccc(Cn2nnc3c(=O)[nH]c(C4CCN(C(=O)c5ccccc5)CC4)nc32)cc1	/	-0.3*
CCCCn1cnc2cc(NCc3ccc(Br)cc3)ccc21	6.0	7.6*
C/C(=N\OC(=O)c1ccc(C(F)(F)F)cc1)c1cc[nH]c1	13.0	91.4
O=C(O)c1cnc2sccn2c1=O	-14.0	98.7
Cc1ccc(N2C(=NC(=O)CCC(=O)O)SC3CS(=O)(=O)CC32)cc1C (stereo not given)	-16.0	96.0
NC(=O)N/N=C/c1ccc(-c2ccc(Cl)cc2)o1	8.0	93.1
COc1ccc(OC(=O)c2cc(-c3ccc4c(c3)OCCO4)on2)cc1	/	97.2
COCc1nnc(NS(=O)(=O)c2ccc(OC)cc2)s1	8.0	94.9

Source: PubChem BioAssay (ICCB-Longwood Screening Facility, Harvard Medical School)
